According to PubChem BioAssay (NCI):
About 83,000 compounds went through this panel and 20% of them were active in at least one assay; those are over-represented in the sample as a whole.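 Each cell line was grown in a 96-well plate and treated with one concentration of compound for 48 hours. Values below 10 were considered active.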 Unmarked numbers belong to inactive results. The source made the active and inactive calls.

Experiments:
Experiment in all cases: NCI-60 one-dose screen, 48 h (100 = growth as untreated, 0 = no growth, -100 = all killed)
Conditions in all cases: 10 µM
[1] = test system: T-47D breast
[2] = test system: BT-549 breast
[3] = test system: MDA-MB-435 melanoma
[4] = test system: SW-620 colon
[5] = test system: MCF7 breast
[6] = test system: HCT-116 colon
[7] = test system: HCC-2998 colon
[8] = test system: KM12 colon

O=C(N/N=C/c1c(Cl)cccc1Cl)c1ccccc1Nc1cccc(C(F)(F)F)c1
growth [1]: 94.4% | growth [2]: 81.3% | growth [3]: 110% | growth [4]: 96.2% | growth [5]: 94.7% | growth [6]: 93.1% | growth [7]: 117%

CCOC(=O)c1cc(C(=O)c2ccc(F)cc2F)n2ccccc12
growth [1]: 76.3% | growth [2]: 88.5% | growth [3]: 106% | growth [4]: 94.5% | growth [5]: 94.1% | growth [6]: 92.5% | growth [7]: 101% | growth [8]: 96.1%

c1cnc2[nH]cc(-c3nc(-c4ccsc4)cs3)c2c1
growth [1]: 66.1% | growth [2]: 96.1% | growth [3]: 98.3% | growth [4]: 111% | growth [5]: 57.7% | growth [6]: 89.9% | growth [7]: 115% | growth [8]: 88.9%

O=C(CNc1nnc(-c2cccnc2SCc2ccccc2)s1)Nc1nc(Cl)cc(Cl)n1
growth [1]: 79.3% | growth [2]: 100% | growth [3]: 114% | growth [4]: 117% | growth [5]: 89.1% | growth [6]: 106% | growth [7]: 122% | growth [8]: 97.9%

CC(=O)Nc1ccc2c(c1)C(=O)c1cccc(C(=O)O)c1-2
growth [1]: 99.3% | growth [2]: 117% | growth [3]: 102% | growth [4]: 99.8% | growth [5]: 105% | growth [6]: 105% | growth [7]: 102% | growth [8]: 120%

N#CC1=CC2CN(Cc3ccccc3)C1C1C(=O)N(c3ccccc3)C(=O)C21 (stereo not drawn)
growth [1]: 99.5% | growth [2]: 95% | growth [3]: 105% | growth [4]: 95.2% | growth [5]: 97.1% | growth [6]: 101% | growth [7]: 92.1% | growth [8]: 103%

O=C1CC(SC(=S)C2CCCC2=O)C(=O)N1 (stereo not drawn)
growth [1]: 93.9% | growth [2]: 100% | growth [3]: 114% | growth [4]: 110% | growth [5]: 90.8% | growth [6]: 99.2% | growth [7]: 108% | growth [8]: 103%

CC(=O)C1N=NCC1c1ccccc1 (stereo not drawn)
growth [1]: 104% | growth [2]: 105% | growth [3]: 108% | growth [4]: 101% | growth [5]: 95.7% | growth [6]: 100% | growth [7]: 102% | growth [8]: 102%

COC(=O)c1c[nH]c2cc(OC(C)C)c(OC(C)C)cc2c1=O
growth [1]: 103% | growth [2]: 112% | growth [3]: 106% | growth [4]: 105% | growth [5]: 84.8% | growth [6]: 102% | growth [7]: 104% | growth [8]: 106%

O=C(CSc1nnc(-c2cccnc2SCc2ccccc2)o1)Nc1nc(Cl)cc(Cl)n1
growth [1]: 98.5% | growth [2]: 102% | growth [3]: 105% | growth [4]: 103% | growth [5]: 92% | growth [6]: 97.3% | growth [7]: 103%

O=C(COc1cccc(/C=C2\CSc3ccc(Cl)cc3C2=O)c1)c1ccc(Cl)cc1
growth [1]: 45.2% | growth [2]: 20.2% | growth [3]: 87.7% | growth [4]: -71.6% (active) | growth [5]: -35.1% (active) | growth [6]: 42% | growth [7]: 32.9%

CNC(=O)c1cn(C2CC2)c2cc(N3CCN(C(=O)c4cc(OC)c(OC)c(OC)c4)CC3)c(F)cc2c1=O
growth [1]: 79% | growth [2]: 112% | growth [3]: 108% | growth [4]: 103% | growth [5]: 94.3% | growth [6]: 103% | growth [7]: 113% | growth [8]: 102%

Clc1ccc(C2=NN=C3C(Cc4ccccc4)=Nc4ccccc4N3C2)cc1
growth [1]: 95% | growth [2]: 88.8% | growth [3]: 73% | growth [4]: 91.8% | growth [5]: 88.7% | growth [6]: 53.1% | growth [7]: 68.5% | growth [8]: 63.6%

Nc1ccc(/C=N/Nc2ccnc3c(O)cccc23)c2cccnc12
growth [1]: 98.3% | growth [2]: 80.2% | growth [3]: 46.8% | growth [4]: 7.41% (active) | growth [5]: 31.7% | growth [6]: -0.0751% (active) | growth [7]: 60.8% | growth [8]: 43.3%

COc1cc(-c2csc(NC(=O)Nc3ccc(Cl)c(C(F)(F)F)c3)n2)cc(OC)c1OC
growth [1]: -9.38% (active) | growth [2]: -13% (active) | growth [3]: -7.7% (active) | growth [4]: 18.1% | growth [5]: -9.68% (active) | growth [6]: -19.6% (active) | growth [7]: 21.4% | growth [8]: 9.25% (active)

Cc1c2cnccc2c(C)c2c1oc1ccccc12
growth [1]: 77.5% | growth [2]: 80.9% | growth [3]: 91.6% | growth [4]: 64.1% | growth [5]: 43.7% | growth [6]: 45% | growth [7]: 84.9% | growth [8]: 81.7%

CCN(CC)CCOC(=O)c1cc(OCc2ccccc2)c(OCc2ccccc2)c(OCc2ccccc2)c1
growth [1]: 66.8% | growth [2]: 86.8% | growth [3]: 74.7% | growth [4]: 19.7% | growth [5]: 8.2% (active) | growth [6]: 24% | growth [7]: 53.8% | growth [8]: 40.7%

O=C(/C=C/c1cccc(B(O)O)c1)c1cccc(B(O)O)c1
growth [1]: 11.1% | growth [2]: -91% (active) | growth [3]: 0.799% (active) | growth [4]: -41.3% (active) | growth [5]: 0.092% (active) | growth [6]: -88.3% (active) | growth [7]: -86.4% (active) | growth [8]: -64.4% (active)

CCOC(=O)CC(S(=O)(=O)c1ccccc1)S(=O)(=O)c1ccccc1
growth [1]: 88.1% | growth [2]: 110% | growth [3]: 107% | growth [4]: 8.23% (active) | growth [5]: 101% | growth [6]: 102% | growth [7]: 109% | growth [8]: 97.1%

COc1ccc([C@H]2[C@H](C(=O)Nc3cccnc3)c3ccccc3C(=O)N2c2ccccc2)cc1
growth [1]: 74% | growth [2]: 90.5% | growth [3]: 99.1% | growth [4]: 91.4% | growth [5]: 95.7% | growth [6]: 49.4% | growth [7]: 100% | growth [8]: 60.7%

CCn1c(CSc2nc3ccccc3c(=O)n2CCc2ccccc2)n[nH]c1=S
growth [1]: 73.3% | growth [2]: 72.3% | growth [3]: 84.8% | growth [4]: 97.5% | growth [5]: 84% | growth [6]: 65.5% | growth [7]: 99% | growth [8]: 92.3%

CC(C)(C)c1ccc(S(=O)(=O)Oc2ccc(NC(=O)C3CCCCC3)cc2)cc1
growth [1]: 0.897% (active) | growth [2]: 51.8% | growth [3]: 59.6% | growth [4]: 51.9% | growth [5]: 19.8% | growth [6]: 30.8% | growth [7]: 51.8% | growth [8]: 31.7%

COc1cc(/C=C/c2cc(/C=C/c3ccc(O)c(OC)c3)nc(N)n2)ccc1O
growth [1]: 1.57% (active) | growth [2]: -24.4% (active) | growth [3]: -8.12% (active) | growth [4]: 1.86% (active) | growth [5]: 7.59% (active) | growth [6]: 0.331% (active) | growth [7]: 0.932% (active) | growth [8]: -29.3% (active)

COc1cc(/C=C2\CCCC3=C2N=C2SC(C)=CN2C3c2cc(OC)c(OC)c(OC)c2)cc(OC)c1OC (stereo not drawn)
growth [1]: 33.1% | growth [2]: -14.5% (active) | growth [3]: 1.99% (active) | growth [4]: -0.154% (active) | growth [5]: 16% | growth [6]: -86.2% (active) | growth [7]: -88% (active) | growth [8]: -80.4% (active)

O=C(CN(C1CCCCC1)C1CCCCC1)Nc1ccc(S(=O)(=O)c2ccc(NC(=O)CN(C3CCCCC3)C3CCCCC3)cc2)cc1
growth [1]: -38.1% (active) | growth [2]: -85.3% (active) | growth [3]: -39.5% (active) | growth [4]: -48.4% (active) | growth [5]: -40.7% (active) | growth [6]: -86.3% (active) | growth [7]: -37.4% (active) | growth [8]: -28.6% (active)

COc1ccc(CCN2CCC(Nc3nc4ccccc4n3Cc3ccc(F)cc3)CC2)cc1
growth [1]: -3.86% (active) | growth [2]: 31.9% | growth [3]: -91.7% (active) | growth [4]: -54.8% (active) | growth [5]: -53.6% (active) | growth [6]: -39.4% (active) | growth [7]: -84.6% (active) | growth [8]: 17.7%

NC(N)=N/N=C(\N=Nc1ccccc1)c1ccc(Cl)cc1
growth [1]: 20.4% | growth [2]: 67.2% | growth [3]: 5.69% (active) | growth [4]: 12.7% | growth [5]: 23.8% | growth [6]: 15% | growth [7]: 11% | growth [8]: 20.8%

OCC1OC(n2ccc3c(NO)ncnc32)C(O)C1O (stereo not drawn)
growth [1]: -18.9% (active) | growth [2]: -31.5% (active) | growth [3]: -54.5% (active) | growth [4]: -3.1% (active) | growth [5]: -0.414% (active) | growth [6]: -33.1% (active) | growth [7]: -38.7% (active) | growth [8]: -26.6% (active)

COc1cc(C(=O)N2CCN(c3cc4c(cc3F)c(=O)c(C(=O)NO)cn4C3CC3)CC2)cc(OC)c1OC
growth [1]: 82.7% | growth [2]: 105% | growth [3]: 105% | growth [4]: 99% | growth [5]: 99% | growth [6]: 105% | growth [7]: 110% | growth [8]: 104%

CCOC(=O)c1cc(C(=O)c2cc(OC)c(OC)c(OC)c2)n2c1ccc1c3cccnc3ccc12
growth [1]: 50.7% | growth [2]: 68.9% | growth [3]: 8.8% (active) | growth [4]: 23.6% | growth [5]: 28.8% | growth [6]: 21.6% | growth [7]: 81.9% | growth [8]: 41.5%

COc1cc(-c2ccc[nH]2)[nH]c1/C=C1\N=C(C)C(C(=O)NC(C)C)=C1C
growth [1]: 34% | growth [2]: 43.8% | growth [3]: 14.9% | growth [4]: 7.72% (active) | growth [5]: 7.83% (active) | growth [6]: 4.6% (active) | growth [7]: 21.2% | growth [8]: 19.3%

COc1ccc(/C=C2\CCCC3=C2N=C2SC(C)=CN2C3c2ccc(OC)cc2)cc1 (stereo not drawn)
growth [1]: 108% | growth [2]: 105% | growth [3]: 90% | growth [4]: 99.6% | growth [5]: 88.8% | growth [6]: 93.4% | growth [7]: 111% | growth [8]: 108%
